Laboratory results: PubChem BioAssay (NCI)
Values joined by “and” are separate entries in the source; they are usually repeats but may differ in a detail not shown here. Identical values can stand only once. The panel holds about 83,000 compounds, 20% with a hit somewhere; the sample as a whole holds those more often.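 Compound tested at a single concentration for 48 hours in 96-well plates; a percent growth value below 10 was scored as active.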 Values without a mark were called inactive. Active and inactive are the calls of the source.

Experiments:
Experiment in all cases: NCI-60 one-dose screen, 48 h (100 = growth as untreated, 0 = no growth, -100 = all killed)
Conditions in all cases: 10 µM unless noted
[1] = test system: DU-145 prostate
[2] = test system: K-562 leukemia
[3] = test system: MALME-3M melanoma
[4] = test system: MDA-MB-231 breast
[5] = test system: RXF 393 renal
[6] = test system: SF-268 CNS
[7] = test system: SF-295 CNS
[8] = test system: SF-539 CNS
[9] = test system: UACC-257 melanoma
[10] = test system: M14 melanoma

Structure (SMILES) | growth [1] | growth [2] | growth [3] | growth [4] | growth [5] | growth [6] | growth [7] | growth [8] | growth [9] | growth [10]
O=c1oc2c(Br)cc(Br)cc2cc1-c1cc(-c2ccc(-c3cc(-c4cc5cc(Br)cc(Br)c5oc4=O)nc(-c4cc5cc(Br)cc(Br)c5oc4=O)c3)cc2)cc(-c2cc3cc(Br)cc(Br)c3oc2=O)n1 | 112% | 97.9% | 92.6% | 93.7% | 119% | 105% | 106% | 107% | 109% | 107%
CCN1C(=O)N(c2ccccc2)C2NC(=S)N(/N=C/C=C/c3ccccc3)C21 (stereo not given) | 8.79% (active) | 8.8% (active) | 45.8% | 15.7% | 9.01% (active) | 31.9% | 2.91% (active) | -27% (active) | 39.5% | 0.94% (active)
Nc1nc(Nc2cccnc2)sc1C(=O)c1ccccc1F | 17.8% | 66.5% | 157% | 83.1% | -42% (active) | 20.8% | 34.9% | -3.32% (active) | 72.9% | 59.2%
Cc1ccc(-c2nc([P+](c3ccccc3)(c3ccccc3)c3ccccc3)c(Nc3ccccc3)o2)cc1 | 13.2% | 0.731% (active) | -44.1% (active) | -36.5% (active) | -31.7% (active) | 10.6% | -21% (active) | -76.6% (active) | -13.5% (active) | -40.4% (active)
CC[C@@H]1NC(=O)[C@H]([C@H](O)[C@H](C)C/C=C/c2ccc(CN3C(=O)C(C)=C(C)C3=O)cc2)N(C)C(=O)[C@H](C(C)C)N(C)C(=O)[C@H](CC(C)C)N(C)C(=O)[C@H](CC(C)C)N(C)C(=O)[C@@H](C)NC(=O)[C@H](C)NC(=O)[C@H](CC(C)C)N(C)C(=O)[C@H](C(C)C)NC(=O)[C@H](CC(C)C)N(C)C(=O)CN(C)C1=O | 73.9% | 70% | 88.2% | 71.5% | 80% | 71% | 69.4% | 86.9% | 69.4% | 60%
c1ccc(-c2cc(-c3cc(-c4ccccc4)on3)no2)cc1 | 9.62% (active) | 77.7% | 114% | 105% | 74.8% | 90.1% | 82.2% | 91.3% | 79.6% | 109%
Cc1nc2cccc(NCCCCC(=O)NO)c2c(=O)n1-c1ccccc1 | 58.1% | 40.9% | 23.4% | 77.1% | 49.2% | 74.6% | 82.9% | 49.9% | 42.7% | 50.4%
Clc1ccc2c(c1)N(c1ncnc3ccc(-c4cnc5[nH]ccc5c4)cc13)CC2 | 27.6% | 5.53% (active) | 7.46% (active) | 35.6% | 4.78% (active) | 39.8% | 19.7% | 27.5% | 34.4% | 8.89% (active)
Oc1ccccc1C=Nc1ccc(N2CCN(c3ccccc3)CC2)cc1 | 104% | 80.7% | 114% | 100% | 97.7% | 99.2% | 103% | 77.2% | 97% | 96.3%
N#Cc1cc(-c2ccnc(Nc3ccc(NC(=O)CCl)cc3)n2)ccc1N1CCCC1 | 17.1% | 2.55% (active) | -68.5% (active) | -31.8% (active) | -79.3% (active) | -8.99% (active) | -26.9% (active) | -94.4% (active) | 3.7% (active) | -40.9% (active)
O=S(=O)(Nc1ccc(F)cc1)c1ccc(-c2cnc(C3CC3)o2)cc1 | 34% | 11.9% | 46% | 49.7% | 25.9% | 45.5% | 30.2% | 19.4% | 43.4% | 12.2%
Cc1c(CC(=O)OCCO)cc(-c2ccc(Cl)cc2)n1-c1ccccc1 | 102% | 70.5% | 103% | 95.4% | 107% | 94.5% | 96.6% | 101% | 98.9% | 109%
CNC(=O)c1cc(Oc2ccc3nc(NC(=O)Nc4ccc(C(F)(F)F)cc4)sc3c2)ccn1 | 48.9% | 76.3% | 20.8% | 63.5% | 85.5% | 65% | 63.2% | 82.2% | 86.7% | 35.8%
Nc1nc2ccccc2c2c(=O)c3ccc(Cl)cc3sc12 | 97.5% | 90.7% | 107% | 91% | 111% | 95.2% | 101% | 106% | 105% | 94.5%
C=C(C)[C@@H]1CC[C@]2(C(=O)O)CC[C@]3(C)[C@H](CC[C@@H]4[C@@]5(C)CCC(N)C(C)(C)[C@@H]5CC[C@]43C)[C@@H]12 (stereo not given in full) | 33.1% | -28.2% (active) | -61.3% (active) | 18.3% | 81.3% | 91.3% | 73.7% | 96.5% | 93.2% | 27.1%
COc1ccc(-c2[nH]c3ccccc3c2-c2ccc(OC)cc2)cc1 | -30.6% (active) | 3.69% (active) | 73.3% | 52.6% | 51.9% | 61.4% | 50.2% | 45.3% | 72% | 34.9%
Cc1[nH]c(C(=O)Nc2nc3ccc(NC(=O)CCN)cc3s2)c(Cl)c1Cl | 48.4% | 6.04% (active) | 53.8% | 51% | 81.9% | 56.2% | 95.7% | 52.1% | 96.8% | 44.1%
O=C(Nc1ccc(F)cc1)c1cc2cc(Nc3nc(-c4ccccc4)nc4ccccc34)ccc2oc1=O | 108% | 102% | 103% | 90.6% | 115% | 97.3% | 108% | 108% | 96.6% | 102%
COc1ccc(/C=C/C(=O)c2cc3c(N)c(C(=O)Nc4ccccc4)sc3nc2C)cc1 | 10.9% | 14.7% | 58.1% | 13.3% | -19.2% (active) | 22.6% | 11.6% | -27.3% (active) | 69.5% | 6.3% (active)
CC1=C2[C@@H](CC1)[C@]1(C)O[C@@](C(C)C)(C[C@H]1OC(=O)CO)[C@H]2OC(=O)C1CC1c1ccccc1 (stereo not given in full) | 100% | 67.7% | 91.7% | 89.7% | 69.3% | 76.2% | 67.4% | 101% | 88.8% | 88.3%
C=C(c1ccc(C(=O)O)cc1)c1cc2c(cc1C)C(C)(C)CCC2(C)C | 94.4% and 92.3% | 53.4% and 58.5% | 64.9% | 69.6% and 68.2% | 94.9% and 105% | 90.2% and 75.4% | 38.5% and 48.8% | 82.1% and 80.5% | 94.9% and 90.3% | 87% and 75.5%
CCOC(=O)CC1CSC(c2cccc(Cl)c2)=N1 (stereo not given) | 111% | 92.9% | 108% | 105% | 106% | 101% | 102% | 114% | 99.1% | 101%
O=C(Oc1ccc(CO[N+](=O)[O-])cc1)c1ccccc1 | -94.6% (active) | -37.1% (active) | -69.9% (active) | -80.6% (active) | -86.2% (active) | -84.8% (active) | -91.9% (active) | -90% (active) | -78% (active) | -83% (active)
COc1cc(-c2[nH]ncc2Nc2ccc(Cl)cc2)cc(OC)c1OC | 102% | 47.2% | 69.4% | 62.6% | 89.4% | 84.5% | 42.7% | 70.1% | 64.6% | 71.3%
COc1ccc(/C(C)=C(\c2ccc(OCCN3CCCCCC3)cc2)c2ccc(OC(=O)C3CCCCC3)cc2)cc1 | -12.1% (active) | -23.5% (active) | -81.2% (active) | -84.1% (active) | -83.1% (active) | -30.6% (active) | -90.3% (active) | -85.4% (active) | -71.4% (active) | -70.4% (active)
CN1CCN(CCNC(=O)c2cccc(CN3c4cccc5c4C(=Cc4cccnc43)N(C)C5=O)c2)CC1 | 68.1% | 30% | 49.3% | 31.7% | 26.6% | 59.3% | 42.5% | 33.5% | 50% | 45.4%
